Assay outcomes as filed in PubChem.
Keap1 Nrf2 FP: Keap1-Nrf2 protein-protein interaction inhibitors, primary screen, biochemical, fluorescence polarization, single point | Kelch-like ECH-associated protein 1 (Homo sapiens), Q14145 | Keap1 Kelch-Nrf2 peptide fluorescence polarization, 1536-well | inhibition, % at 9.4 µM | 340,000 tested, 0.15% active; in the data active = inhibition above about 12%; inconclusive = no clear call, values can overlap the other calls; inactive = below about 7.3%;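 note: human Keap1 Kelch domain with fluorescein labeled Nrf2 9mer peptide probe; higher means more block of Keap1 binding to Nrf2 peptide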
Target sequence (Q14145 whole entry, looked up, the tested form may be a part): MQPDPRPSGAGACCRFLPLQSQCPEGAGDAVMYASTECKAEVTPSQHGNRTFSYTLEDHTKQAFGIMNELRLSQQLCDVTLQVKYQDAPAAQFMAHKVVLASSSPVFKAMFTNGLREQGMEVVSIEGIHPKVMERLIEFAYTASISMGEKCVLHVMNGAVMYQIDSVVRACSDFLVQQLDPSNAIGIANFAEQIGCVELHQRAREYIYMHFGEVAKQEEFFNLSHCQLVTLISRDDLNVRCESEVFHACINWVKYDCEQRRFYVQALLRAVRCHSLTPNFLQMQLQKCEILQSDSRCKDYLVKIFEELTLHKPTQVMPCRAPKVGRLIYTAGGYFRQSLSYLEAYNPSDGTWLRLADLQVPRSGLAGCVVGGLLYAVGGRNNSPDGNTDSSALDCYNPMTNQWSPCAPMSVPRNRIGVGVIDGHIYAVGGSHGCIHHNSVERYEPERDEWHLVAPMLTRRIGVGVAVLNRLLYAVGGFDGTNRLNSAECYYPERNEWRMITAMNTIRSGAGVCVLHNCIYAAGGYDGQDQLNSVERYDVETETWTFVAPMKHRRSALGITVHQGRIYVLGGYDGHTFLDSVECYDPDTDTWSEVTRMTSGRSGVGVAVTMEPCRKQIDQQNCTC
C-LANA FP: inhibitors of KSHV C-LANA binding to DNA, primary screen, biochemical, fluorescence polarization, FAM-LBS DNA, MBP-C-LANA, single point; inhibition, % at 9 µM; 340,000 tested, 0.078% active;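 active = highest replicate inhibition at or above 60% at 9 µM, even if other replicates fall short; inactive = all replicates below 60% inhibition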
CRFR2-BP antag: antagonists of CRF-BP/CRF-R2 complex, primary screen, cell-based, HEK293, calcium dye fluorescence, uHTS. inhibition, % at 11.8 µM. AID 588475, 2011. 350,000 tested, 0.59% active. CRF-induced calcium fluorescence;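 active = inhibition of the ligand-induced calcium signal above about 50% at the single tested concentration, limit read from the data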
RTF Ca sens act: cardiac RTF calcium sensitivity activators, primary screen, biochemical, IANBD-TnC fluorescence, EC20 calcium | 340,000 tested, 0.24% active | activation, % at 7.2 µM | IANBD-labeled TnC RTF fluorescence at EC20 calcium; 0% EC20 calcium, 100% full calcium | Troponin I, cardiac muscle (Homo sapiens) + Troponin T, cardiac muscle (Homo sapiens) + …;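 active = activation above the mean over all tested compounds plus 3 SD, cut at about 30% in these data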;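 note: rise in fluorescence read as greater calcium sensitivity of cardiac thin filaments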
CRFR2-BP ag: agonists of CRF-BP/CRF-R2 complex, primary screen, cell-based, HEK293, calcium dye fluorescence, uHTS; 350,000 tested, 0.46% active; activation, % at 13.2 µM; calcium dye fluorescence (FLIPR); percent of saturating CRF peptide response;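 active = activation of at least 50%, plus an integration ratio under a set limit after plate pattern correction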
Cardiac RTF inh: cardiac RTF calcium sensitivity inhibitors, primary screen, biochemical, IANBD-TnC fluorescence, EC70 calcium; AID 493244, 2011; 340,000 tested, 0.12% active; inhibition, % at 7.15 µM; IANBD-labeled cardiac RTF, Ca2+ fluorescence; Troponin I, cardiac muscle (Homo sapiens) + Troponin T, cardiac muscle (Homo sapiens) + …;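 active = inhibition above the mean inhibition of all tested compounds plus 3 SD, cut at about 17% in these data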;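 note: assay run at fixed EC70 calcium of 1.6 mM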
A number is an active result; . = inactive; ? = inconclusive; / = no result given. This is a sample that favours compounds with a hit; in the whole collection about 1.3% have one here.

SMILES	Keap1 Nrf2 FP	C-LANA FP	CRFR2-BP antag	RTF Ca sens act	CRFR2-BP ag	Cardiac RTF inh
COc1ccc(Cl)cc1NC(=O)CN(C)C(=O)c1cc(-c2ccncc2)nc2ccccc12	.	.	.	.	.	.
O=C(Nc1nnc(-c2ccccc2)o1)c1cc(Cl)sc1Cl	.	.	.	.	188	.
CCOC(=O)C1CCCN(C2CC(=O)N(c3ccccc3)C2=O)C1 (centres undefined)	.	.	67	.	.	.
COc1ccccc1N1CCN(C2CCCCC2NS(=O)(=O)c2ccc(Cl)cc2)CC1 (centres undefined)	.	.	.	.	212	.
CCc1cccc(C)c1NC(=O)C(c1ccc(O)cc1)N1CCC1=O (centres undefined)	.	.	.	.	.	.
CC(C)CC1=NN2C(=N)/C(=C\c3coc4ccccc4c3=O)C(=O)N=C2S1	.	.	.	230	306	.
O=C(O)c1cccc(NC(=O)c2ccc(N3C(=O)c4ccc(C(=O)Nc5cccc(C(=O)O)c5)cc4C3=O)cc2)c1	.	.	.	.	.	.
CN1CCN(c2ccc(NC(=O)c3ccc(-c4ccccc4F)o3)cc2)CC1	.	.	.	.	.	.
C=CCn1c(SCC(=O)Nc2c(C)cccc2C)nnc1-c1ccncc1	.	.	52	.	.	.
CC(C)(C)n1nnnc1C(c1ccc(F)cc1)N(Cc1ccc(F)cc1)Cc1ccco1 (centres undefined)	.	.	.	.	.	.
Cc1ccc2nc(-c3ccc(SCC(=O)Nc4ccc5c(c4)OCCO5)nc3)[nH]c2c1	.	.	.	.	.	.
Cc1ccc(NC(=O)Cn2nnc3ccccc3c2=O)cc1	.	.	.	.	.	.
O=C1CCCC2=C1C(c1cccs1)Nc1ccccc1N2 (centres undefined)	.	.	.	.	.	.
O=c1c2ccccc2[nH]c(=S)n1CCN1CCCC1	.	.	.	.	.	.
Cc1ccc(S(=O)(=O)N/N=C/c2ccccc2O)cc1	.	.	.	.	.	.
Cc1ccc(S(=O)(=O)NN=C2CC3CC2C2CCCC32)cc1 (centres undefined)	/	/	.	/	.	/
C[n+]1cc(C(=O)N2CCCCC2)ccc1/C=C/c1c[nH]c2ccccc12	.	.	.	143	79	.
Cc1cc(C)nc(N2CCCC(C(=O)NCc3ccccc3)C2)n1 (centres undefined)	.	.	.	.	.	.
O=C(Nc1nnc(S(=O)(=O)Nc2ccccc2)s1)c1ccccc1Cl	.	.	76	.	.	.
CC1(C)CC(=O)C2=C(C1)OC1=C(C(=O)CC(C)(C)C1)C2c1cc([N+](=O)[O-])cc([N+](=O)[O-])c1O	.	.	.	.	.	.
Cc1nn(C)cc1C(C(=O)NC1CCCCC1)N(C(=O)Cc1cccs1)c1ccc(Cl)cc1 (centres undefined)	.	.	.	.	58	.
COc1ccc(C(=O)Nn2c(SCC(=O)NC3CCCCC3)nc3ccccc3c2=O)cc1	.	.	75	.	.	.
CCc1cccc2cc3c(N)c(C(=O)Nc4ccc(S(=O)(=O)N5CCCC5)cc4)sc3nc12	.	.	.	.	63	.
CC(=O)Nc1nc2c(ccc3ccccc32)s1	.	.	.	.	.	.
C#CC[N+](C)(C)CCCCCCCC	.	.	.	.	275	.
SMILES	Keap1 Nrf2 FP	C-LANA FP	CRFR2-BP antag	RTF Ca sens act	CRFR2-BP ag	Cardiac RTF inh
O=C(C(=O)N1CCCCCC1)c1c[nH]c2ccccc12	.	.	.	.	.	.
COc1ccc(C(=O)Nc2ccnn2C2CCN(C(=O)CCC(F)(F)F)CC2)cc1	.	.	.	.	.	.
COc1cccc(/C=N/n2c(N)c(S(=O)(=O)c3cccs3)c3nc4ccccc4nc32)c1	.	.	.	.	.	.
CC(C)(C)c1ccc(NC(=O)C2CCCN(c3cnccn3)C2)cc1 (centres undefined)	.	.	.	.	.	.
FC(F)(F)c1cc(C(F)(F)F)c2ccc(N3CCN(c4ccc(Cl)cc4)CC3)nc2n1	.	.	.	.	.	.
O=C1CSC(=S)N1N=Cc1c(F)cccc1Cl	/	/	.	/	55	/
O=C(CSc1nnnn1-c1ccccc1)NCCCN1CCCC1=O	.	.	57	.	.	.
COc1ccc2cc(C#N)c(N3CCOCC3)nc2c1	.	.	.	.	.	.
COc1ccccc1NC(=O)CN1C(=O)CCS(=O)(=O)c2ccccc21	.	.	84	.	.	.
O=C(NNC(=O)c1ccc([N+](=O)[O-])cc1)c1ccc(Br)cc1	.	.	.	.	.	.
O=C(Nc1ccccc1)c1ccccc1NS(=O)(=O)c1ccc(Cl)s1	.	.	68	.	.	.
COc1ccc(C2C(C#N)=C(N)SC(N)=C2C#N)cc1OC	.	.	.	35.7	.	.
COc1cc(C)nc(OCCNC(=O)COc2ccc(Cl)cc2C)n1	.	.	.	.	.	.
COC1=C(Br)C(=O)c2ncccc2C1=O	.	.	57.8	.	.	.
Cc1ccc(C(=O)O)cc1-c1ccc(C=C2C(=O)c3ccccc3C2=O)o1	.	.	.	.	75	.
COc1cccc(C2(c3cccc(OC)c3)CC2C(=O)Nc2ccccc2Cl)c1 (centres undefined)	.	.	77	.	.	.
Cc1ccccc1CNC(=O)c1ccccc1N	.	.	55.0	.	.	.
O=C(NNC(=S)NC(=O)c1ccc(Br)cc1)c1ccc([N+](=O)[O-])cc1	.	.	.	.	95	.
COc1ccc(C2CC(=O)Oc3cc(OC)c(OC)c(OC)c32)cc1 (centres undefined)	.	.	.	.	.	.
Cc1cccnc1NC(=O)CNC(=O)C12CC3CC(CC(C3)C1)C2	.	.	.	.	.	.
COc1cc(N2CCCC2)c(OC)cc1/C=C(/C#N)c1ccc(F)cc1	.	.	.	.	.	.
Cc1[nH]c2ccccc2c1C(=O)NS(=O)(=O)Nc1ccc(Cl)cc1	.	.	.	.	.	.
COc1ccc(S(=O)(=O)Nc2nc3ccccc3nc2NCC2CCCO2)cc1 (centres undefined)	.	.	113	.	.	.
O=C(NCCCO)/C(=C\c1ccco1)NC(=O)c1ccc(Br)o1	.	.	.	.	.	.
COc1ccc(OC)c2c1sc(=NC(=O)C1COc3ccccc3O1)n2C (centres undefined)	.	.	82	.	.	.
Oc1ccccc1N=Cc1c(O)ccc2ccccc12	.	.	.	.	123	.
